What all share (experiment): log2 fold change, soluble protein after heating vs DMSO (PISA); higher = thermal stabilisation; K562 cells, 10 uM, 30 min; active = over 0.2 and 3.5 SD of the protein, either way, in both replicates (recomputed)
Compound in assay [1]: CC1=C(C=C(C=C1)NC(=O)C2=CC(=CC=C2)C(C)(C)C#N)NC3=CC4=C(C=C3)N=CN(C4=O)C
The method in brief:
(§1)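 K562 cells (2×10^6 cells/mL) were treated with 10 μM compound for 30 min, and aliquots were heated for 3 min over 48°C-58°C. Pooled aliquots were extracted in PBS with 0.5% NP-40 at 4°C, and the supernatant after 21,000xg for 90 min was measured by TMTpro 16plex LC-MS/MS with channel sums equalised. Reported thermal stability, relative to control samples and from duplicates, is a log2 fold change.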

Compound in assay [2]: CC1=C(C=C(C=C1)NC(=O)C2=CC(=CC=C2)N(C)C)NC(=O)C3=CC=C(C=C3)O
The method in brief: as §1

Compound in assay [3]: CC1=CC=C(C=C1)SC2=C3C=C(SC3=CN=C2)C(=O)N
The method in brief:
as §1

Compound in assay [4]: CC1=NC(=CC=C1)C2=C(N=C(N2)C(C)(C)C)C3=CC4=NC=CN=C4C=C3
The method in brief: as §1

Compound in the next assay: CCCCN(Cc1ccc(C(=O)NO)cc1)C(=O)Nc1ccccc1 [Nexturastat A]
The method in brief: as §1

Compound in another assay: CCCS(=O)(=O)Nc1ccc(F)c(C(=O)c2c[nH]c3ncc(-c4ccc(Cl)cc4)cc23)c1F [vemurafenib]
The method in brief: as §1

Compound in assay [5]: CCCS(=O)(=O)Nc1ccc(F)c(C(=O)c2c[nH]c3ncc(Cl)cc23)c1F
The method in brief: as §1

Compound in assay [6]: CCCc1cc(C)[nH]c(=O)c1CNC(=O)c1cc(-c2ccnc(N3CCN(C)CC3)c2)cc2c1cnn2C(C)C
The method in brief: as §1

Compound in the next assay: CCN(CC)Cc1ccc2cc(COC(=O)Nc3ccc(C(=O)NO)cc3)ccc2c1 [givinostat]
The method in brief:
as §1

Compound in the next assay: CCN(CCCOc1ccc2c(Nc3cc(CC(=O)Nc4cccc(F)c4)[nH]n3)ncnc2c1)CCOP(=O)(O)O [barasertib]
The method in brief:
as §1

The full data set covers some 7,900 targets. This sample favours those with a hit. About 0.6% of all pairs of compound and target were hits. Unmarked numbers belong to inactive results.

UniProt P98173, sequence (P98173 whole entry, looked up): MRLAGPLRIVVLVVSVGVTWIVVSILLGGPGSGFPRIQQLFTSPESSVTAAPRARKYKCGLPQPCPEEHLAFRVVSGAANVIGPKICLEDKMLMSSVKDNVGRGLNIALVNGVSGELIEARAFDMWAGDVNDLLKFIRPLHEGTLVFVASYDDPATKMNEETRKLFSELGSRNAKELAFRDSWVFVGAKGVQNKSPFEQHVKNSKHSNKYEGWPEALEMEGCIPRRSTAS
UniProt O75477, sequence (O75477 whole entry, looked up): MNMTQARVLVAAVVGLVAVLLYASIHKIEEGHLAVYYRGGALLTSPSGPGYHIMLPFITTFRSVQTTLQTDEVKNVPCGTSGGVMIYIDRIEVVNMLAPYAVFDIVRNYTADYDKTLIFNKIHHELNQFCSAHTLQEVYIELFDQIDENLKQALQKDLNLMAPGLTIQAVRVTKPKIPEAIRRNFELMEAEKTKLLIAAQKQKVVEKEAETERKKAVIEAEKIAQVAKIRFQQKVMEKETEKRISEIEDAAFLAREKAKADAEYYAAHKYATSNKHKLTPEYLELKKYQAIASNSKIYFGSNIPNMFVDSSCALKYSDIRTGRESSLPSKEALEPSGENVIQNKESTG
UniProt Q96CS3, sequence (Q96CS3 whole entry, looked up): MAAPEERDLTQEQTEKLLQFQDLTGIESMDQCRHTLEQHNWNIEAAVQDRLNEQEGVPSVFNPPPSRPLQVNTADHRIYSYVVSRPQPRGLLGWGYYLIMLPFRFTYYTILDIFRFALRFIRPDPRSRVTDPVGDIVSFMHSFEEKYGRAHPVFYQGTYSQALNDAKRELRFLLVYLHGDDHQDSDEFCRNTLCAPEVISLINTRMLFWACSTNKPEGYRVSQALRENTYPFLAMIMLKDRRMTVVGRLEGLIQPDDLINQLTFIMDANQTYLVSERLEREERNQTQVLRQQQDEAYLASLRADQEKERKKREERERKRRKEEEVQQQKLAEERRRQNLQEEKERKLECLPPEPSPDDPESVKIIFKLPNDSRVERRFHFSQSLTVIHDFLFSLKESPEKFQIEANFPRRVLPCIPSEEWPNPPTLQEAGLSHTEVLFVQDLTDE
UniProt Q96A65, sequence (Q96A65 whole entry, looked up): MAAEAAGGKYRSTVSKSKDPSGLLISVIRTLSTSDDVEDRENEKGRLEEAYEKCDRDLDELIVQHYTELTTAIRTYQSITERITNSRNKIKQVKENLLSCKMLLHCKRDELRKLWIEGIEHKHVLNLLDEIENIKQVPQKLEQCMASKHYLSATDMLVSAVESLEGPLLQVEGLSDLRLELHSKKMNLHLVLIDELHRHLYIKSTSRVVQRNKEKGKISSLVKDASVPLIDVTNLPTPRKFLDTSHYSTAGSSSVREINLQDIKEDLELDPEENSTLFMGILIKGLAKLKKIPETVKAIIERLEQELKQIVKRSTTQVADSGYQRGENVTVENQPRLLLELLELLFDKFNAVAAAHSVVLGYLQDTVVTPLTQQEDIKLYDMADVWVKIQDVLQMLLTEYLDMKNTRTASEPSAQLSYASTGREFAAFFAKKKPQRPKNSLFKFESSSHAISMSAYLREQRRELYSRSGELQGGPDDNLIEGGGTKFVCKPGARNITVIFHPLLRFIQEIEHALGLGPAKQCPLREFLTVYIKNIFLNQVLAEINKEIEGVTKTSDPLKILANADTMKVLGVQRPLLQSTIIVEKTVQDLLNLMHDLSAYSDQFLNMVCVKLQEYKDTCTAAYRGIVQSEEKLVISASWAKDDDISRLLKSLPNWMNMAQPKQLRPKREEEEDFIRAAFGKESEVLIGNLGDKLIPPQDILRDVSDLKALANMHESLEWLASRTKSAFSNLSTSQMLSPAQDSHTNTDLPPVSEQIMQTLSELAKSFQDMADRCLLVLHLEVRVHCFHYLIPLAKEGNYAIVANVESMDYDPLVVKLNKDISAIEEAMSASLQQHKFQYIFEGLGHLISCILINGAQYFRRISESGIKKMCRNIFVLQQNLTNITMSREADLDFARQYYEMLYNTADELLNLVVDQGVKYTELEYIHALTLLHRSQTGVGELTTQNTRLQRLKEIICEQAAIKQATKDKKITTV
UniProt Q9NXW2, sequence (Q9NXW2 whole entry, looked up): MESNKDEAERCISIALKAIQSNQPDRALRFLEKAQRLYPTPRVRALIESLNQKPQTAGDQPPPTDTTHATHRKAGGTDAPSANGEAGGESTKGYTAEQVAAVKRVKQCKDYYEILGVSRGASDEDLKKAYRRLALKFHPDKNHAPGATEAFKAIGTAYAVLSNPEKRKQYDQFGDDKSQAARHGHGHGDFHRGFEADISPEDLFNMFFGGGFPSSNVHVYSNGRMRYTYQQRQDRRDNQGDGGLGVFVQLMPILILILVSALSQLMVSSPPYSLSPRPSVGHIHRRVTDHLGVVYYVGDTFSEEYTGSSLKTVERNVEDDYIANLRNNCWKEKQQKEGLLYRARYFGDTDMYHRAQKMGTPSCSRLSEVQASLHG
UniProt Q9HBU6, sequence (Q9HBU6 whole entry, looked up): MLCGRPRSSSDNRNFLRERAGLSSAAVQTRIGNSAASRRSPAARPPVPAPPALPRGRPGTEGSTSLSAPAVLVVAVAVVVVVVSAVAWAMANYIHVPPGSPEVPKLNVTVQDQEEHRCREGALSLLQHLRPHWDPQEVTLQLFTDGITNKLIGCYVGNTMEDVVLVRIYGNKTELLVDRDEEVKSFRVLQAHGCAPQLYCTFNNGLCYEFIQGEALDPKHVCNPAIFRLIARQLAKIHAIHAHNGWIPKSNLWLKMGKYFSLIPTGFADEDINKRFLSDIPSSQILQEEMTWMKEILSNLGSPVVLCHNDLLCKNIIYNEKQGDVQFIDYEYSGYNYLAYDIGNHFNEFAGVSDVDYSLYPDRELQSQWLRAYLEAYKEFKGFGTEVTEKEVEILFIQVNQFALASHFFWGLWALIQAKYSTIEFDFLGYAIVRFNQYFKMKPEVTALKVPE
UniProt Q8IYI6, sequence (Q8IYI6 whole entry, looked up): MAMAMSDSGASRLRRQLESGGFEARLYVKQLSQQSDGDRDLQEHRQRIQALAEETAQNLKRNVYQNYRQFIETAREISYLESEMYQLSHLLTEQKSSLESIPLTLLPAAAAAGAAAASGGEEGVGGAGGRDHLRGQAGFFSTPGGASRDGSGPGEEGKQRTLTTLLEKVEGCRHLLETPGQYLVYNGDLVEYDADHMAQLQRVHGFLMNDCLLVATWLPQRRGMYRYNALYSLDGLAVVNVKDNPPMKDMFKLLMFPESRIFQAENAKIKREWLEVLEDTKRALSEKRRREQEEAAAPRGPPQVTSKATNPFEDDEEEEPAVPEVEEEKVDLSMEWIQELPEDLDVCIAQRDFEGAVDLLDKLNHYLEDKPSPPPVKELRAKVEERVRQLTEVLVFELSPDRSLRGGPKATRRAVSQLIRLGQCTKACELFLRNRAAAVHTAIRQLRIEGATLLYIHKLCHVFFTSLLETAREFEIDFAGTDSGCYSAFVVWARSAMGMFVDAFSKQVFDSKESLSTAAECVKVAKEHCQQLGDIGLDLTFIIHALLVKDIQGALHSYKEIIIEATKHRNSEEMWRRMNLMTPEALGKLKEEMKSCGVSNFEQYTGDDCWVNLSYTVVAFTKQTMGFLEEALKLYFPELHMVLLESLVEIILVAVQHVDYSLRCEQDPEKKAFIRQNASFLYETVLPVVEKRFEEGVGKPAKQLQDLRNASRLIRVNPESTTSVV
UniProt Q7Z2Z2, sequence (Q7Z2Z2 whole entry, looked up): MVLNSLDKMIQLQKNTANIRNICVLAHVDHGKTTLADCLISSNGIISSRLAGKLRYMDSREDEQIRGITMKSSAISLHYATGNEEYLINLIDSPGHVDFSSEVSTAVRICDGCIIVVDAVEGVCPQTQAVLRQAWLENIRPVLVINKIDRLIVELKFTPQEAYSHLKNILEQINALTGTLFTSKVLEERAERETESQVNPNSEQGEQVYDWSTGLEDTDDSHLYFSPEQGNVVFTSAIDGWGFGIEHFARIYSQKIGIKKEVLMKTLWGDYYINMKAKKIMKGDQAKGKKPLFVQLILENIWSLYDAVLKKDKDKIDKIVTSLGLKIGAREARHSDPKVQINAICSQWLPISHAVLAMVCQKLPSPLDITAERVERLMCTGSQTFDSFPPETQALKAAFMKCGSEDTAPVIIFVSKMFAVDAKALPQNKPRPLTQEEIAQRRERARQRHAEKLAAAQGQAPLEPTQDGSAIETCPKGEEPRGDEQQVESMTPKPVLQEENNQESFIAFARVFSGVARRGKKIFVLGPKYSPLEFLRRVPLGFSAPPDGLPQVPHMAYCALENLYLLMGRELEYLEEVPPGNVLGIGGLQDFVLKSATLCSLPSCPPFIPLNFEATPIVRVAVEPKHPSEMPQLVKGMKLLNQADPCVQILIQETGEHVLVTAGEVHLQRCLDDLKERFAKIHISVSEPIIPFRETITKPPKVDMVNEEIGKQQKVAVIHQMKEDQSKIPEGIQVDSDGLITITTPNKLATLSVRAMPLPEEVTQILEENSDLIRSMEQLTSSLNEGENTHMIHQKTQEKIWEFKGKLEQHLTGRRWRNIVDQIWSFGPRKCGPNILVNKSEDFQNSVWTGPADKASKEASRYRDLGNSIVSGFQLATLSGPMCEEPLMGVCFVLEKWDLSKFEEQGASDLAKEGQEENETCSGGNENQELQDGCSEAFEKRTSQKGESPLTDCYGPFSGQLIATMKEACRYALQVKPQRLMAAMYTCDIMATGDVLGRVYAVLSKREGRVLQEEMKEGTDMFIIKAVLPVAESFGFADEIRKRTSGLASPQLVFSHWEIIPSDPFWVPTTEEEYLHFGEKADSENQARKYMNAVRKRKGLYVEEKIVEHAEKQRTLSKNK
UniProt P50402, sequence (P50402 whole entry, looked up): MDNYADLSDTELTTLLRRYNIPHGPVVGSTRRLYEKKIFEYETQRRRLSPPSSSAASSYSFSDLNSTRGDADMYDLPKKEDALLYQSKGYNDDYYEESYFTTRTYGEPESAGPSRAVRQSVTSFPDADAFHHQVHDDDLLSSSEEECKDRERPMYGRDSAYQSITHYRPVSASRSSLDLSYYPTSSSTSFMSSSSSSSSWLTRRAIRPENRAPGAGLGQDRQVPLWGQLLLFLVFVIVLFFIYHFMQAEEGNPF

In the case of EXOC4 (UniProt Q96A65), the log2 fold change was -0.021 in assay [1]; 0.029 in assay [2]; 0.021 in assay [3]; 0.001 in [4]; 0.209 with Nexturastat A; -0.003 with vemurafenib. The log2 fold change in [5] is 0.098; in assay [6] it was 0.01; in the assay with givinostat it was 0.133; with barasertib, 0.139.

Consider ETNK1 (UniProt Q9HBU6), for which the log2 fold change in [1] was 0.241; in assay [2], -0.054; in assay [3], 0.022; in assay [4] it was 0.02; with Nexturastat A, -0.177; with vemurafenib, 0.006. Further, the log2 fold change in assay [5] is 0.172; in assay [6] it was -0.076; in the assay with givinostat it was 0.042; with barasertib, 0.005.

For the target EHBP1L1 (UniProt Q8N3D4), the log2 fold change in assay [1] is 0; in assay [2], -0.02; in assay [3], -0.003; in assay [4] it was -0.043; with Nexturastat A, 0.011; in the assay with vemurafenib, 0.034. Also, the log2 fold change in [5] was 0.007; in assay [6], 0.025; with givinostat, 0.026; with barasertib it was 0.016.

In the case of FAM83D (UniProt Q9H4H8), the log2 fold change is 0.008 in assay [1]; -0.029 in assay [2]; 0.028 in assay [3]; 0.018 in assay [4]; 0.102 with Nexturastat A; 0.041 with vemurafenib. Further, the log2 fold change in [5] was 0.097; in assay [6] it was 0.016; in the assay with givinostat it was 0.103; with barasertib, 0.128.

Regarding EFL1 (UniProt Q7Z2Z2), the log2 fold change in assay [1] was -0.025; in [2], 0.004; in [3], 0.016; in [4], 0.012; with Nexturastat A, -0.11; with vemurafenib it was 0.04. The log2 fold change in assay [5] was 0.036; in assay [6] it was 0.008; with givinostat it was 0.004; in the assay with barasertib, 0.05.

Turning to ERLIN1 (UniProt O75477), the log2 fold change is 0.011 in [1]; -0.018 in assay [2]; 0.028 in assay [3]; -0.01 in [4]; 0.031 in the assay with Nexturastat A; -0.02 with vemurafenib. Moreover, the log2 fold change was 0.014 in assay [5], 0.065 in assay [6], 0.014 with givinostat and 0.028 with barasertib.

For FADS1, A0A0A0MR51, the log2 fold change in [1] was 0.09; in assay [2], -0.019; in [3], 0.008; in assay [4], 0.069; in the assay with Nexturastat A, -0.006; with vemurafenib, -0.002. The log2 fold change was 0.021 in assay [5], -0.034 in assay [6], -0.274 (active) with givinostat and 0.031 in the assay with barasertib.

For the target FAF2 (UniProt Q96CS3), the log2 fold change in assay [1] was 0.015; in assay [2], -0.021; in assay [3], 0.008; in assay [4], -0.016; with Nexturastat A it was 0.009; with vemurafenib it was 0.038. The log2 fold change is 0.008 in assay [5], -0.039 in assay [6], 0.036 in the assay with givinostat and 0.021 in the assay with barasertib.

Consider FAM3A (UniProt P98173), for which the log2 fold change in assay [1] was -0.022; in assay [2], 0.012; in assay [3], -0.005; in assay [4], 0.003; in the assay with Nexturastat A, -0.304 (active); with vemurafenib, 0.015. Also, the log2 fold change in [5] was 0.013; in [6], -0.031; in the assay with givinostat, -0.001; with barasertib, 0.014.

In the case of EMD (UniProt P50402), the log2 fold change in assay [1] is -0.056; in assay [2], 0.011; in assay [3] it was -0.076; in assay [4] it was -0.04; in the assay with Nexturastat A it was 0.059; with vemurafenib, -0.015. Besides, the log2 fold change is 0.021 in assay [5], -0.092 in assay [6], 0.002 with givinostat and 0.002 with barasertib.

As for ECPAS (UniProt Q5VYK3), the log2 fold change was 0.008 in assay [1]; -0.06 in assay [2]; 0.016 in assay [3]; 0.02 in [4]; 0.049 with Nexturastat A; 0.084 with vemurafenib. Besides, the log2 fold change is 0.059 in [5], 0.051 in assay [6], 0.118 with givinostat and 0.037 with barasertib.

For EXOC8 (UniProt Q8IYI6), the log2 fold change in [1] was 0.035; in [2], -0.085; in assay [3] it was 0.037; in assay [4], 0.016; with Nexturastat A, -0.087; in the assay with vemurafenib it was 0.048. In addition, the log2 fold change is 0.01 in [5], -0.091 in assay [6], 0.028 in the assay with givinostat and 0.048 with barasertib.

For the target DHCR7 (UniProt Q9UBM7), the log2 fold change was -0.037 in [1]; -0.028 in assay [2]; -0.055 in assay [3]; 0.023 in assay [4]; 0.104 in the assay with Nexturastat A; 0.011 with vemurafenib. Moreover, the log2 fold change was 0.039 in assay [5], 0.139 in [6], 0.808 (active) in the assay with givinostat and 0.204 in the assay with barasertib.

Take DNAJC1 (UniProt Q96KC8): the log2 fold change in [1] is 0.027; in assay [2], 0; in [3] it was 0.014; in [4], 0.049; with Nexturastat A it was -0.079; with vemurafenib, -0.007. Moreover, the log2 fold change in assay [5] is 0.037; in assay [6], -0.13; in the assay with givinostat, -0.013; in the assay with barasertib it was 0.047.

As to DNAJB12 (UniProt Q9NXW2), the log2 fold change is -0.071 in [1]; -0.017 in assay [2]; -0.002 in [3]; 0.017 in assay [4]; 0.044 in the assay with Nexturastat A; 0.008 in the assay with vemurafenib. Besides, the log2 fold change in assay [5] is 0.008; in assay [6], -0.069; with givinostat, 0.06; in the assay with barasertib it was -0.001.
